The entries come from a sample that favours hits as a whole.
Cruzain inh noDet = inhibitors of Trypanosoma cruzi cruzain without detergent. 200,000 tested, 2.3% active. AID 1476. P25779. Potency, µM, for the others: max response, negative = inhibition, most hits filed as inhibitors. purified cruzain, Z-FR-AMC fluorescence, no detergent;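 further: plate controls were enzyme without inhibitor for no effect and buffer without enzyme for full effect; nearly all actives have a fitted effect of over 40% in size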
Target sequence (P25779 123-467 limits assumed): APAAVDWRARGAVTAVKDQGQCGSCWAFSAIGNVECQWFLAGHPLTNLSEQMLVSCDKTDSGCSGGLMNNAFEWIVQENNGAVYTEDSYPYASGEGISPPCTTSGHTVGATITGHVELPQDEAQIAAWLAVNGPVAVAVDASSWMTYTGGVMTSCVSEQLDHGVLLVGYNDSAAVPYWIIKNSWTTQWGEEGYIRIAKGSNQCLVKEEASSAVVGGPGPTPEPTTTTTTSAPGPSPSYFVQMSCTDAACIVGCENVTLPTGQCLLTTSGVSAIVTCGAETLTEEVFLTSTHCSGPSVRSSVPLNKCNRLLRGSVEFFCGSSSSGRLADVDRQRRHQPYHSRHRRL
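Purified cruzain at 1.5 nM, pre-incubated 15 min with compound at room temperature in 100 mM sodium acetate pH 5.5, 5 mM DTT, 0.00005% Triton X-100. Reaction started with 2 uM Z-FR-AMC; AMC fluorescence increase over 60 s gives rate.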
Cruzain Triton = blocks cruzain activity in presence of Triton detergent; P25779; purified cruzain, Z-FR-AMC fluorescence, 0.01% Triton; Potency, µM, inactives show max response, negative = inhibition, most hits filed as inhibitors; 200,000 tested, 0.43% active; AID 1478;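 further: plate controls were neutral wells for no effect and buffer without enzyme for full effect; nearly all actives have a fitted effect of over 40% in size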
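Compounds were screened in titration against cruzain (1.5 nM) with 0.01% Triton X-100 to counter colloidal aggregation. Activity was the AMC fluorescence increase over 60 s after adding 2 uM Z-FR-AMC at pH 5.5.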
FBPA Giardia inh = blocks Giardia fructose-bisphosphate aldolase activity. A8B2U2. purified Giardia FBPA. Potency, µM (highest dose often 59.6 µM), inactives show at the top dose activity, negative = inhibition, most hits filed as inhibitors. 290,000 tested, 0.71% active. AID 2451; further: nearly all actives have a fitted effect of over 55% in size
Target sequence (A8B2U2 whole entry, looked up): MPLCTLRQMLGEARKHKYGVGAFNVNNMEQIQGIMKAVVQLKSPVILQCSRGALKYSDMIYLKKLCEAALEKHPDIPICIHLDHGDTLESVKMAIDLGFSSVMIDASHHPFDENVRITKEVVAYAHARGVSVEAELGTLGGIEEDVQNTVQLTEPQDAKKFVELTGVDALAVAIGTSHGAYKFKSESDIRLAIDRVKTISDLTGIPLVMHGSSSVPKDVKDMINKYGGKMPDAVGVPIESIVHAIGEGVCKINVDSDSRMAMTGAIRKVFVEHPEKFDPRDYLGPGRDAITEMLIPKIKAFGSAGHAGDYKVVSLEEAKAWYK
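40 nM FBPA preincubated 10 min at RT with compound (up to 57.5 uM final), then substrate plus GAPDH/TPI/NAD/arsenate coupling and diaphorase/resazurin added. Fluorescence read after 20 min at RT, 525/598 nm.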
Numbers without * were called inactive. The call rests on the fitted dose curve; in most records, active means well fitted curve in the direction sought with a large enough effect; inconclusive means small, poorly fitted or top-dose-only effect, or another doubt; inactive means no such curve, though single readings can be large; an effect the other way counts as inactive or inconclusive. Unless noted, on the % scale 0 is the no-effect control and ±100 the full control effect; potency means the concentration at half of the fitted maximal effect.

Results for CCOC(=O)c1ccccc1NC(=O)c1cnc(N2CCOCC2)c2ccccc12 ?
Cruzain inh noDet: inconclusive; Cruzain Triton: -23%

What do the screens show for `CCCOc1ccc(/C=N/Nc2ccccc2[N+](=O)[O-])c(O)c1`?
Cruzain inh noDet: 10µM*; Cruzain Triton: -6%; FBPA Giardia inh: 2%

What do the screens show for `Cc1ccccc1NC1=C/C(=N\S(=O)(=O)c2ccc(C(=O)O)cc2)c2ccccc2C1=O`?
FBPA Giardia inh: 0.79µM*

How did O=C(O)[C@@H]1[C@@H]2C[C@@H]3[C@@H](OC(=O)[C@@H]31)[C@H]2Br do in these assays?
Cruzain inh noDet: 2%; Cruzain Triton: -5%

How did Cc1cccc(-c2nc(CSc3nncn4c3cc3oc(C)cc34)c(C)o2)c1 do in these assays?
Cruzain inh noDet: -1%; Cruzain Triton: -1%

How did CCN(CC)c1ccc(N2C(=O)/C(=C\c3cccs3)SC2=S)cc1 do in these assays?
Cruzain inh noDet: 25µM*; Cruzain Triton: -3%; FBPA Giardia inh: -2%

What do the screens show for `COc1cccc(-n2c(=O)c3sc4ccccc4c3n(CC(=O)Nc3ccccc3OC)c2=O)c1`?
Cruzain inh noDet: -3%; Cruzain Triton: -2%

Results for N=c1ccn2c(n1)O[C@H]1[C@@H](O)[C@@H](CO)O[C@H]12 ?
Cruzain inh noDet: -6%; Cruzain Triton: 5%; FBPA Giardia inh: -1%

What do the screens show for `NC(=O)N/N=C/c1coc2ccc3ccccc3c2c1=O`?
FBPA Giardia inh: 0%

What do the screens show for `COc1ccc(NC(=O)COC(=O)CNS(=O)(=O)c2ccc(F)c(F)c2F)cc1OC`?
Cruzain inh noDet: inconclusive; Cruzain Triton: inconclusive; FBPA Giardia inh: 1%

What do the screens show for `COc1cccc(-c2cc(C(=O)Nc3ccc(F)cc3)[nH]n2)c1`?
Cruzain inh noDet: inconclusive; Cruzain Triton: -1%

What do the screens show for `COc1cc(C2C(C#N)=C(N)Oc3c2ccc2ccccc32)ccc1OCC(=O)Nc1cccc(C)c1` (stereo not given)?
Cruzain inh noDet: 7.9µM*; Cruzain Triton: -2%; FBPA Giardia inh: inconclusive

How did CC(=O)NN=C1CCC(c2ccccc2)CC1 (stereo not given) do in these assays?
Cruzain inh noDet: 4%; Cruzain Triton: -2%; FBPA Giardia inh: 4%

Results for CCN(CC)S(=O)(=O)c1ccc(Cl)c(NC(=O)COC(=O)c2cc(-c3ccccc3Cl)nc3ccccc23)c1 ?
Cruzain inh noDet: 10µM*; Cruzain Triton: -4%; FBPA Giardia inh: -3%

How did CCOC(=O)c1cnc(N(C)C)nc1SC(=N)N do in these assays?
Cruzain inh noDet: -6%; Cruzain Triton: 2%

How did CC[C@H](C)[C@H](N)C(=O)N[C@@H](CC(N)=O)C(=O)N1CCC[C@H]1C(=O)N[C@H](C(=O)N[C@@H](Cc1ccc(O)cc1)C(=O)N[C@@H](CCCN=C(N)N)C(=O)N[C@@H](CC(C)C)C(=O)N[C@@H](CCCN=C(N)N)C(=O)N[C@@H](Cc1ccc(O)cc1)C(N)=O)[C@@H](C)CC do in these assays?
FBPA Giardia inh: 0%

Results for COc1cc(N=C(N)N=C(N)N)c2ncccc2c1 ?
Cruzain inh noDet: 0%; Cruzain Triton: -1%

How did CC(C)c1ccc2oc(-c3cc(NC(=O)c4cccnc4)ccc3Cl)nc2c1 do in these assays?
Cruzain inh noDet: inconclusive; Cruzain Triton: -10%

How did CCc1nc(N2CCN(C(=O)c3ccco3)CC2)c(C#N)c2c1COC(C)(C)C2 do in these assays?
FBPA Giardia inh: -1%

Results for CCCCOC(=O)Cn1c(=O)c2c(nc3n2CCCCN3c2ccc(C)cc2)n(C)c1=O ?
Cruzain inh noDet: 17%; Cruzain Triton: 25µM*; FBPA Giardia inh: 4%

Results for COc1ccc(NC(=O)CSC2=Nc3ccccc3C3=NC(CCC(=O)NC4CCCCC4)C(=O)N23)cc1Cl (stereo not given) ?
Cruzain inh noDet: -2%; Cruzain Triton: -1%

How did CCOC(=O)c1c(NC(=O)c2cc3n(n2)C(C(F)(F)F)CC(c2cccs2)N3)sc(C)c1C (stereo not given) do in these assays?
Cruzain inh noDet: 6.3µM*; Cruzain Triton: -6%; FBPA Giardia inh: 0%

Results for CN1C(=O)N(C)C(=O)C2(Cc3c(ccc4ccccc34)N(C)C2)C1=O ?
Cruzain inh noDet: 3%; Cruzain Triton: -3%; FBPA Giardia inh: inconclusive

Results for Cc1cccc(NC(=O)C(=O)NCCc2sc(-c3ccccc3)nc2C)c1C ?
Cruzain inh noDet: -7%; Cruzain Triton: -1%

What do the screens show for `CCNC(=S)N1CCN(Cc2ccc3c(c2)OCO3)CC1`?
FBPA Giardia inh: 5%

How did O=C(Nc1ccc(OC(F)(F)F)cc1)c1cc2ccccn2n1 do in these assays?
Cruzain inh noDet: 25µM*; Cruzain Triton: -2%

Results for CC1CCN(S(=O)(=O)c2ccc3nc(Nc4cccc(C(F)(F)F)c4)ccc3c2)CC1 ?
Cruzain inh noDet: inconclusive; Cruzain Triton: 0%

Results for CCCCSc1nnc2c(n1)[nH]c1ccccc12 ?
Cruzain inh noDet: 25µM*; Cruzain Triton: 0%; FBPA Giardia inh: -5%

How did Cc1cc(C)cc([N+](=O)[O-])c1 do in these assays?
Cruzain inh noDet: -3%; Cruzain Triton: -1%

What do the screens show for `O=C(O)c1c2c(c(O)c3c1CN(C1CCCCC1)CO3)OCN(C1CCCCC1)C2`?
Cruzain inh noDet: 5%; Cruzain Triton: 3%

What do the screens show for `CCOc1ccc(-n2nc(CO)c(C(=O)NCc3cccc(OC)c3)n2)cc1`?
Cruzain inh noDet: 14%; Cruzain Triton: -3%

Results for CCCC=O ?
Cruzain inh noDet: -5%; Cruzain Triton: 4%

Results for CC(CCC(=O)Nc1nncs1)C(=O)O (stereo not given) ?
Cruzain inh noDet: 11%; Cruzain Triton: 4%; FBPA Giardia inh: 0%

What do the screens show for `CCc1ccc(Oc2coc3cc(OCC(=O)Nc4cc(C)ccc4C)ccc3c2=O)cc1`?
Cruzain inh noDet: 25µM*; Cruzain Triton: 2%; FBPA Giardia inh: 5%

How did CCOC(=O)C1CCN(c2nc(-c3ccccc3)nc3c2oc2ccccc23)CC1 do in these assays?
Cruzain inh noDet: 20µM*; Cruzain Triton: -10%; FBPA Giardia inh: -6%

What do the screens show for `Cc1ccc(C(=O)COC(=O)CNC(=O)C(c2ccccc2)c2ccccc2)cc1[N+](=O)[O-]`?
Cruzain inh noDet: -25%; Cruzain Triton: -27%; FBPA Giardia inh: 2%

How did COc1ccc(-c2cc3ccc(O)c(CN4CCCC4)c3oc2=O)cc1OC do in these assays?
Cruzain inh noDet: -21%; Cruzain Triton: -7%

What do the screens show for `Cc1cccc(OCC(=O)Nc2cccc(-c3nnc(-c4ccccc4)o3)c2)c1C`?
Cruzain inh noDet: 25µM*; Cruzain Triton: 0%; FBPA Giardia inh: 4%

How did CCc1nc2ccccc2n1CCc1ccccc1 do in these assays?
FBPA Giardia inh: -16%

What do the screens show for `COc1ccc(NS(=O)(=O)c2ccc(Br)cc2)cn1`?
FBPA Giardia inh: -8%

Results for CCCc1[nH]nc2c1C(c1cccc(OC(=O)c3ccco3)c1)C(C#N)=C(N)O2 (stereo not given) ?
Cruzain inh noDet: 20µM*; Cruzain Triton: inconclusive; FBPA Giardia inh: -21%

How did COc1cccc2cc(/C(C)=N/Nc3nc(-c4cc(C)ccc4C)cs3)c(=O)oc12 do in these assays?
Cruzain inh noDet: 5µM*; Cruzain Triton: -16%; FBPA Giardia inh: 0%

How did Cc1c([C@@H](C)C2NC[C@H](C)C[C@@H]2O)ccc2c1C[C@@H]1[C@H]2CC=C2C[C@@H](O)CC[C@@]21C (stereo not given in full) do in these assays?
Cruzain inh noDet: -5%; Cruzain Triton: 1%

What do the screens show for `N/N=C1/c2ccccc2N[C@H]1OC(=O)Nc1cccc(Cl)c1`?
Cruzain inh noDet: -5%; Cruzain Triton: 2%

Screens: PubChem, National Center for Advancing Translational Sciences (NCATS)
